Compounds with a hit are over-represented: about 14% of the library has one in this group of screens.
USP10 block: inhibitors of human USP10 deubiquitinase; purified USP10, Ub-rhodamine fluorescence, 60 min; inhibition, % at 20 µM; 47,000 tested, 1.1% active; AID 1645856
USP17 block: human USP17-like deubiquitinase inhibition; A8MUK1; 47,000 tested, 6.5% active; inhibition, % at 50 µM; purified USP17, Ub-rhodamine cleavage fluorescence, 3 h
Target sequence (A8MUK1 whole entry, looked up): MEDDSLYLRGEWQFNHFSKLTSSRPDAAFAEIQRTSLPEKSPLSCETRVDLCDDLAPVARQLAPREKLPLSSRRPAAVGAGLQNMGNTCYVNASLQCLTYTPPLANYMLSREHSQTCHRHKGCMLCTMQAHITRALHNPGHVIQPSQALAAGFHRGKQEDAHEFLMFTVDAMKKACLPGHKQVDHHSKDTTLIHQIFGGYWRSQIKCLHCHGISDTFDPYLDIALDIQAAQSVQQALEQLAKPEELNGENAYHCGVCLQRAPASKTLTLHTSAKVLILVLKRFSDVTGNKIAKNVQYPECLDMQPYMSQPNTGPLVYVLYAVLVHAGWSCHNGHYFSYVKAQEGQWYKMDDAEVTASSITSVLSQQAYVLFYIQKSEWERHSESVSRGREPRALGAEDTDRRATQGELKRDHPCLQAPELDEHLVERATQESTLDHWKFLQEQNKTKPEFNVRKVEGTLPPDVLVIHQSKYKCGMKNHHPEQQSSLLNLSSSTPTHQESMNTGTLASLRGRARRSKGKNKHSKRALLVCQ
USP8 inh: blocks human USP8 ubiquitin-rhodamine cleavage | purified USP8, Ub-rhodamine cleavage fluorescence, 30 min | 47,000 tested, 4.2% active | inhibition, % at 20 µM
USP30 block: blocks human USP30 ubiquitin-rhodamine cleavage | Q70CQ3 | 47,000 tested, 5.3% active | inhibition, % at 25 µM | purified USP30, Ub-rhodamine cleavage fluorescence
USP28 block: blocks human USP28 ubiquitin-rhodamine cleavage | Q96RU2 | inhibition, % at 25 µM | 47,000 tested, 3% active | purified USP28, Ub-rhodamine cleavage fluorescence, 30 min
Numbers without * were called inactive; i = inactive; . = not tested or not shown. Rule as the data show it: active = inhibition above about 30%; inactive = the rest.

SMILES	USP10 block	USP17 block	USP8 inh	USP30 block	USP28 block
Cc1ccc(-n2cc(C(=O)NCc3cccnc3)nn2)cc1C	8.3	.	-2.6	66.5*	18.6
COc1ccc(S(=O)(=O)N2CCc3ccccc32)cc1C(=O)Nc1ccc2[nH]c(=O)[nH]c2c1	31.4*	27.3	73.3*	87.4*	37.4*
CCN1C(=O)c2cccnc2Sc2cc(NC(=O)CCc3ccccc3OC)ccc21	-7.4	2.9	-0.5	-86.0	-11.8
Cc1nnc(Nc2cccc(C3CCCNC3)n2)s1 (centres undefined)	1.8	1.7	-38.8	23.3	12.0
Cc1ccc(NC(=O)CSc2ccc(N3CCC(C(=O)NC(C)C)CC3)nn2)cc1	0.8	25.4	8.9	.	.
COc1ccc(OC)c(NC2=NS(=O)(=O)C(c3cccc(Br)c3)=C2C)c1	-2.6	-29.2	-89.2	i	-132.0
Cc1csc(C(=O)N2CCN(S(C)(=O)=O)CC(C(N)=O)C2)c1 (centres undefined)	0.4	9.0	9.6	4.3	7.3
COc1ccc(Nc2ncc(C(=O)Nc3ccc(Oc4ccccc4)cc3)c3ccccc23)cc1	7.7	19.4	19.8	67.9*	14.3
Cn1c(=O)n(Cc2ccccc2F)c(=O)c2c1nc1n2CCCN1Cc1ccccc1	6.7	7.0	-11.6	40.1*	22.1
COc1cnc(CSc2nccc(C)n2)cc1OCC(=O)Nc1ccccc1F	-2.2	-9.2	-33.4	6.5	-0.1
CCCCCC(=O)C(CCCC)c1oc(=O)c(CCCC)c(O)c1CCCC (centres undefined)	39.1*	30.3*	19.6	25.2	14.4
Nc1ncnc2ncn(Cc3ccccc3)c12	0.2	0.1	-1.7	1.5	-9.9
Cc1ccc(Cn2nnc3c(=O)[nH]c(C4CCN(C(=O)CC(C)(C)C)CC4)nc32)cc1	7.1	9.6	9.6	29.0	31.5*
CC(C)(C)n1ncc2c(=O)n(CC(=O)Nc3cccc([N+](=O)[O-])c3)cnc21	-0.9	-29.0	-116.3	-12.2	3.3
COc1cccc(N2CC(NS(=O)(=O)c3ccc4ccccc4c3)CC2=O)c1 (centres undefined)	4.5	28.0	-20.4	33.5*	19.9
CC(C)(NCc1ccc(F)cc1F)c1nc2c(c(C(N)=O)n1)OCO2	-0.4	1.8	11.6	5.2	3.1
COC(=O)c1cc2c(ccn2C)n1CC(=O)N1CCN(Cc2ccccc2)CC1	-4.8	-44.2	32.2*	-265.4	-68.7
CCn1nc(NS(=O)(=O)c2ccc(NC(C)=O)cc2)c2cc3ccccc3nc21	-10.1	-20.9	-17.1	-47.9	-26.2
COc1ccccc1CC(=O)N1CCN(c2cccc3[nH]ccc23)CC1	-6.3	12.9	58.0*	-25.9	-5.1
C/C=C1/C2=CCCN3C(=O)O[C@H]([C@H]1O)[C@H]23	4.8	72.2*	8.1	13.6	69.1*
O=C(CN(Cc1ccccc1Cl)C(=O)CCC(=O)Nc1ccccn1)NCc1ccco1	0.6	-7.9	0.0	-0.1	-1.4
CC1CN(C=O)c2ccccc2N(Cc2ccccc2)C1=O (centres undefined)	1.8	12.8	3.0	29.2	16.8
COc1ccc([N+](=O)[O-])cc1NC(=O)C(C)N1CCN(c2ccc(F)cc2)CC1 (centres undefined)	8.5	-1.0	-23.1	5.2	-0.7
COc1ccc(OC)c(NC(=O)c2sc(-c3ccccc3)nc2C)c1	16.7	51.3*	41.8*	74.5*	44.3*
CCOc1ccc2nc(NC(=O)c3cccc(S(=O)(=O)N4CCc5ccccc54)c3)sc2c1	0.0	-32.8	-57.3	-78.6	-10.6
SMILES	USP10 block	USP17 block	USP8 inh	USP30 block	USP28 block
O=C(Cc1ccc(O)cc1)N1CCCC(O)(CN2CCC(F)(F)CC2)CC1 (centres undefined)	-1.5	-2.4	0.7	-8.6	0.3
COc1ccc(OC)c(NC(=O)c2cc3c(CO)cnc(C)c3oc2=O)c1	-1.0	33.4*	-12.9	43.5*	13.1
CCn1ncc(Cn2cc(Cl)c([N+](=O)[O-])n2)c1C	2.4	-2.0	-112.9	21.2	3.8
O=C(Cc1ccccc1)N1CCC(c2nc3c(nnn3Cc3ccc(F)cc3)c(=O)[nH]2)CC1	12.6	3.1	19.8	31.2*	16.1
CCC(C)NC(=O)[C@H](C)NC(=O)N1CCn2c1nc1ccccc12 (some centres undefined)	0.2	0.4	11.9	7.1	0.0
Cc1cc(C(=O)COC(=O)c2ccc[nH]c2=O)c(C)n1-c1ccc2c(c1)OCO2	2.6	66.5*	30.4*	-30.1	0.1
CCOc1ccc(NC(=O)CC2N=C(N3CCN(c4ccccc4F)CC3)NC2=O)cc1 (centres undefined)	4.0	12.9	3.0	35.0*	3.1
CCOC(=O)c1sc2nc(C)nc(Oc3cccnc3)c2c1C	-0.6	15.9	19.6	11.6	11.7
O=C(NCc1ccc2c(c1)OCO2)c1nc(-n2cnnc2)ccc1Br	7.3	34.5*	-5.8	39.4*	10.4
COc1ccccc1NS(=O)(=O)c1ccc(-c2cc(C(F)(F)F)on2)s1	18.1	15.8	5.0	18.6	6.3
COc1ccc(N(CC(=O)Nc2ccc(OC)c(OC)c2)S(=O)(=O)c2c(C)nn(C)c2C)cc1	3.4	23.4	-12.2	40.7*	4.0
Cc1cc(C(=O)COc2ncnc3sccc23)c(C)n1-c1ccc2c(c1)OCO2	3.8	57.3*	7.5	.	.
Cn1nnc2ccc(-c3noc(Cc4cccc(F)c4)n3)cc21	-1.4	-3.7	-10.3	-10.7	0.1
CCC(C)c1ccc(-c2cc(C(=O)OCC(=O)NCc3ccc4c(c3)OCO4)c3ccccc3n2)cc1 (centres undefined)	-5.8	18.8	27.4	-5.7	2.1
N#Cc1ccccc1Cn1c(=O)n(CCC(=O)N2CC=C(c3ccccc3)CC2)c(=O)c2ccccc21	10.4	0.2	12.1	24.6	14.4
Nc1nc(N2CCN(c3ccc(Cl)cc3)CC2)c2[nH]cnc2n1	1.4	41.6*	3.6	16.3	-3.6
COc1cccc(CNC(=O)Cn2c(=O)c(CCC(=O)NC3CC3)nc3ccccc32)c1	-2.2	8.6	3.6	-2.2	0.8
CCOc1ccc(-n2ccnc(SCC(=O)Nc3ccccc3F)c2=O)cc1	15.5	27.5	57.3*	32.1*	12.6
COc1ccc(Cn2cc(-c3ccc(Cl)cc3)cc(C#N)c2=O)cc1	7.6	13.8	6.5	41.5*	17.0
O=c1ccc(-c2cc3ccccc3o2)cn1Cc1ccccc1-c1ccccc1	25.1	48.3*	84.1*	-85.7	62.4*
COc1ccc(-c2nc(Cn3nnc(-c4nc(-c5ccccc5C)no4)c3C)c(C)o2)cc1	-12.3	-50.1	-43.2	-187.0	-49.8
COc1cccc(N2CC(=O)Nc3c(oc4nc(-c5ccccc5)cc(C)c34)C2=O)c1	25.6	2.6	32.3*	36.9*	3.6
COc1ccccc1C(=O)Nc1nc2ccccc2n1CCOc1ccccc1	2.2	-30.7	2.2	.	.
